# System: HepG2
# Assay: GSK_TCMDC: Percent inhibition of human HepG2 cell line. Test compounds present at 10uM.
# Assay type: functional
row,Structure (SMILES),Inhibition
1,Cl.Cn1ncc2c3c(CCN4CCC(NCc5cc6c(cn5)OCCO6)CC4)c(Cl)cnc3ccc21,1%
2,Clc1nc2ccccn2c1C=Cc1ccc2ccccc2n1,0%
3,N#Cc1ccc2c(c1)CCN(CCCn1c(-c3ccc4ccccc4c3)nc3ccncc31)CC2,38%
4,CCCOc1ccc(NC(=O)c2cccs2)cc1Cl,1%
5,Cc1ccc2nc(C)n(C3CCN(C(=O)Cc4ccccc4C)CC3)c2c1,2%
6,CC1(C(=O)Nc2ccc([N+](=O)[O-])cc2O)CC2c3ccccc3C1c1ccccc12 (stereo not given),37%
7,CCc1cn(C)c2c(N3CCCC3=O)cc(C(=O)N[C@@H](Cc3ccccc3)[C@H](O)CNC(C)(C)c3cccc(C(F)(F)F)c3)cc12,22%
8,COc1ccccc1-n1c(SCC(=O)c2ccc3c(c2)CC(=O)N3C)nnc1-c1cccs1,7%
9,Nc1oc2c(CN3CCCCCC3)c(O)ccc2c(=O)c1-c1nc2ccccc2s1,12%
10,NCc1ccc(-c2ccccc2CNC2CCN(Cc3ccccc3)CC2)cc1.O=C(O)C(F)(F)F,20%
11,CCC[C@@H]([C@@H](CC(C)C)C(=O)N[C@@H](CCCCNC(=O)c1ccccn1)C(=O)Nc1nccs1)N(O)C=O,0%
12,N#Cc1ccc(N(CCOC(=O)c2ccc(Br)s2)Cc2ccccc2C(F)(F)F)cc1C(F)(F)F,8%
13,CC[C@H](C)CNC(=O)c1cncc(-c2cccc(CNCCCc3ccccc3)c2)c1.O=C(O)C(F)(F)F,9%
14,O=C(Nc1ccc(Cn2nc(Cl)c(N3CCCNCC3)cc2=O)cc1)c1ccc(-c2ccccc2)cc1.O=C(O)C(F)(F)F,93%
15,Br.Oc1ccc(CCNCCCCNCCc2ccc(Cl)cc2)cc1O,33%
16,COc1ccc2nccc([C@@H](O)CN3CCC(NCc4cc5ccccc5cn4)CC3)c2n1.O=C(O)C(=O)O,3%
17,CC1(C)Cc2c([nH]c3ccccc23)C(CCCCCCCCC2=NC(C)(C)Cc3c2[nH]c2ccccc32)=N1.Cl,100%
18,COc1ccccc1-c1ccc2nnc(SCC(=O)Nc3ccc4c(c3)OCCO4)n2n1,9%
19,Cc1c(CNCCN2CCCCC2)c(C(=O)O)c(C)n1Cc1ccc(Cl)cc1,4%
20,O=C(Nc1ccccc1F)NC1CCN(c2ccnc(Nc3ccc(F)cc3)n2)CC1,13%

row,Structure (SMILES),Inhibition
1,Clc1ccccc1CCNCC1CCN(CC2CCCCC2)CC1.O=C(O)C(F)(F)F,45%
2,O=C(Nc1cccc(C(F)(F)F)c1)c1ccc(S(=O)(=O)NC2CCN(CC3CCCCC3)CC2)cc1.O=C(O)C(F)(F)F,25%
3,Cc1ccc(NC(=O)N2CCC(n3c(-c4ccccc4)nc4cccnc43)CC2)cc1F,23%
4,CCN(CC)CCN(Cc1ccc(-c2ccc(C(F)(F)F)cc2)cc1)C(=O)Cn1cc(CCCc2cccc(F)c2F)c(=O)c2ccccc21.O=C(O)C(O)C(O)C(=O)O,13%
5,Cl.Nc1nc(N)c2c(Cl)c(N(Cc3ccccc3)Cc3ccccc3)ccc2n1,66%
6,CN(C(=O)Nc1ccc(F)cc1)C1CCN(CCCCCNC(=O)/C=C/c2ccc(Cl)c(Cl)c2)CC1,38%
7,Cc1cccc(CCNC(=O)c2cc(Br)cc(N3CCN(c4ccncc4)CC3)c2)c1.O=C(O)C(F)(F)F,48%
8,Cl.N#Cc1ccc2c(c1)CCN(CCC1CCC(NC(=O)/C=C/c3ccc4[nH]ccc4c3)CC1)CC2 (stereo not given),2%
9,Cc1[nH]c(C)c(-c2ccc(OCc3ccc(OC(F)(F)F)cc3)nc2)c(=O)c1Br,10%
10,COc1ccc(CNCCCCCCNCCc2ccc(Cl)cc2)cc1OC.Cl,21%
11,COc1ccc(-c2ccc(NC(=O)c3cccc(C#N)c3)cc2)cc1CN1CCC(O)CC1.O=C(O)C(F)(F)F,21%
12,CN(C)c1cccc2c1nc(-c1ccco1)n2CCNCc1ccccc1.O=C(O)C(F)(F)F,0%
13,N#Cc1ccc(-c2nc3c(N4CCCC4)cccc3n2CCNCc2ccccc2)cc1.O=C(O)C(F)(F)F,2%
14,CCc1cc2c(cc1OCCN(C)C)N(C(=O)Nc1ccc(-c3ccncc3)c(Cl)c1)CC2,18%
15,COc1ccccc1CNC(=O)CCn1c(=O)[nH]c2ccsc2c1=O,0%
16,Cl.c1ccc2ncc(CNCCCCCCCCNCc3cnc4ccccc4c3)cc2c1,8%
17,O=C(NCc1ccc(Cl)cc1)c1ccc(C(=O)NCC2CCCN2CC2CCCCC2)cc1.O=C(O)C(F)(F)F (stereo not given),21%
18,NC1=NC(c2ccccc2)(c2ccccc2)C(=O)N1CCCCc1ccccc1.O=CO,14%
19,Cc1[nH]c(C)c(-c2ccc(Br)cc2)c(=O)c1Cl,22%
20,CCc1cccc(C)c1-n1nc(-c2cc(C(C)(C)C)oc2C)cc1N,4%

# — ChEMBL document CHEMBL1157539, “Thousands of chemical starting points for antimalarial lead identification” (Nature, 2010)
